# Laboratory results taken from the supplement of paper PMC3334620.
# In all, about 33,000 sequences were measured (“E-score (-0.5 to 0.5)”: median about -0.035, highest 2% from about 0.35 on). This is one part of a sample in which the highest values are shown more often than they occur.
# Biological target: T1, Pdr3 (UniProt P33200)
# T1 sequence: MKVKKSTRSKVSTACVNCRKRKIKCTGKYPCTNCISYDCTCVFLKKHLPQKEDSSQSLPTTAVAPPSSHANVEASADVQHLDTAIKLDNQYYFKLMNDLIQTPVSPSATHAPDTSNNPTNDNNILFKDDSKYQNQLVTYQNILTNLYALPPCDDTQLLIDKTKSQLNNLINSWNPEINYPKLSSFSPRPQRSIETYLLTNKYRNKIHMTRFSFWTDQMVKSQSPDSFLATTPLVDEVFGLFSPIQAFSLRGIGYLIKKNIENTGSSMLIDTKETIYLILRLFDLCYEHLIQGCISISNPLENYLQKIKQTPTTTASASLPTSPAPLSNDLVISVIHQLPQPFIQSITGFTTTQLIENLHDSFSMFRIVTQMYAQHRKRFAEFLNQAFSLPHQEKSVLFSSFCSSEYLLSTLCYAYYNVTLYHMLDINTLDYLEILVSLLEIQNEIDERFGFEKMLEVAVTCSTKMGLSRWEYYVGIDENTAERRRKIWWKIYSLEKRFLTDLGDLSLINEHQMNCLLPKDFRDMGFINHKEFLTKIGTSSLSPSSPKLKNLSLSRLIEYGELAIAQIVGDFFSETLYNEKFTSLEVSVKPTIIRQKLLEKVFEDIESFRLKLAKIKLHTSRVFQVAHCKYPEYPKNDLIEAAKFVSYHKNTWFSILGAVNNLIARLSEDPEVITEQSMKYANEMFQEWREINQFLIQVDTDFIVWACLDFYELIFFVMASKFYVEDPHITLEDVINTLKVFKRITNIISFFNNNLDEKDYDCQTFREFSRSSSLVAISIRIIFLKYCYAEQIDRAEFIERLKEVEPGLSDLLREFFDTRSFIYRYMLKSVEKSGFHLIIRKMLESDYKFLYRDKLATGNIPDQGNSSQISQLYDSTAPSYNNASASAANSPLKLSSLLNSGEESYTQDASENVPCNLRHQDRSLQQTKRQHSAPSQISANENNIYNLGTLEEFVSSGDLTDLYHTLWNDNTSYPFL
# Assay: PBM E-score (8-mer binding enrichment) (E-score (-0.5 to 0.5)); higher = stronger / more preferred TF binding
# Details: protein concentration: 200 nM; construct: GST-full length
# How it was run: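 For each ungapped eight-base word taken together with its reverse complement, the Universal PBM Analysis Suite assigned an E-score. Binding data came from GST-tagged yeast transcription factors, applied at about 100-200 nM, on universal all-10-mer Agilent arrays made double-stranded by primer extension. Fluorescent anti-GST marked bound protein, and scans were normalised with masliner.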
row,Sequence,PBM E-score
1,ACTCGGAC,0.305
2,CCCGAATA,0.14
3,CCCGGGTC,0.426
4,CTCGCAAA,-0.131
5,CAGCGGAA,0.429
6,ACCCATCA,-0.129
7,ATGCGAAG,-0.0662
8,ATCACCCG,0.358
9,AATCCGCA,0.246
10,AACCACCC,-0.00213
11,CGGAAGGC,0.369
12,ATCTTCCA,-0.196
13,TATCTTAA,-0.0962
14,CCACCACC,-0.0836
15,AGGGAAAT,-0.115
16,ATGGACAC,0.0372
17,ATTACCGG,0.243
18,CTCCATAA,-0.273
19,AGCGGACA,0.154
20,CCGATCTA,0.0827
21,GAACGGCA,0.256
22,CTTCGGAC,0.283

row,Sequence,PBM E-score
1,TACCTAGA,-0.195
2,ATAAGCTC,0.042
3,AGAGGGCG,0.126
4,AACTTCCA,0.0852
5,TCGGGACA,0.167
6,GTTGCGGA,0.236
7,TACCCGAA,0.198
8,ACCTGGCC,0.162
9,TAGTCATA,-0.247
10,AGCGGAGA,0.232
11,CCGTCCCG,0.371
12,AGTTTCCA,0.0305
13,GAATGGGC,0.186
14,GGTTCCAA,0.273
15,GAAAACTA,0.0457
16,CTGGAACA,0.117
17,GCAACGGA,0.413
18,CTCAGACC,-0.0888
19,TCCATCAA,0.0544
20,CAGCCCGC,0.00736
21,ACCGGAAG,0.42
22,ATTCAAAA,0.0638

row,Sequence,PBM E-score
1,CGCCGGGC,0.308
2,AAATTGCG,0.0648
3,TCCCGGCA,0.323
4,ATACGGAC,0.239
5,GTTCGGAA,0.431
6,AAGCGCTT,0.21
7,AGAGCTCG,0.0679
8,CTCGCTCC,0.0762
9,AACGGATT,0.334
10,TCGAGAAA,-0.197
11,CCTGCAGA,-0.0209
12,CGGGTCAA,0.387
13,ACCCGTGA,0.0325
14,ACGGAAGC,0.427
15,CCGTTCCC,0.253
16,CCCGGAAC,0.467
17,CAGGCGGG,0.0666
18,CTCTCGGC,0.118
19,ATTCGGTC,0.0502
20,ATTCCCTA,0.0152
21,GGACAACC,0.0553
22,GATTCCCC,0.0929

row,Sequence,PBM E-score
1,CCCCGGCA,0.189
2,AACGGATA,0.417
3,CTTCGCCC,0.0168
4,TAAGGGTA,-0.262
5,AAACCAGT,-0.227
6,CGTAACAC,-0.0629
7,ATTACTAA,-0.0285
8,CCGGACCC,0.379
9,CCCGCCCC,0.357
10,CGCGAGCG,0.106
11,AGTGCGGA,0.377
12,CAGATCCG,0.314
13,CCGCGGCC,0.459
14,ACGGAAAG,0.44
15,TCCCCGAA,0.232
16,GCTCGGTA,0.123
17,AGTGACTA,-0.132
18,CTTCTGGA,-0.0291
19,AGCCGCGC,0.236
20,GTTTCCAA,-0.274
